# In all, about 81,000 sequences were measured (“one-hybrid fitness for binding parS DNA”: median about -0.17, highest 2% from about 0.51 on). Only a selection was taken, and the highest values are over-represented in it overall.
# B1: Caulobacter ParB omega fusion; a variant is named by its letters at X, in order, B8GW30 (parent)
# chain: MESVVVGEPGMSEGRRGLGRGLSALLGEVDAAPAQAPGEQLGGSREAPIEILQRNPDQPRRTFREEDLEDLSNSIREKGVLQPILVRPSPDTAGEYQIVAGERAWRAAQRAGLKTVPIMVRELDDLAVLEIGIIENVQRADLNVLEEALSYKVLMEKFERTQENIAQTIGKSXSHVANXMRLLXLPDEVQSYLVSGELTAXHARAIAAAADPVALAKQIIEGGLSVRETEALARKAPNLSAGKSKGGRPPRVKDTDTQALESDLSSVLGLDVSIDHRGSTGTLTITYATLEQLDDLCNRLTRGI
# Variants of: B1
# Assay: one-hybrid fitness for binding parS DNA (scaled: cognate 1, non-cognate 0); higher = stronger binding
# Details: with parS DNA site
# In short: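 Fitness here means the log change in variant-to-wild-type read ratio between plasmids sequenced before and after selection. That scale was set so cognate equals 1 and non-cognate equals 0. The selection was a bacterial one-hybrid screen of Caulobacter ParB libraries, four specificity codons randomised, in E. coli USO carrying a HIS3 reporter with the site 19 bp from the promoter, grown 48 hours at 37°C on M9-minus-histidine with 0.1 mM IPTG and 5 mM 3-AT.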
row,Variant,one-hybrid fitness for binding parS DNA
1,LQQY,≤ 0.2
2,RMNS,0.911
3,RMYS,1.01
4,RMYN,0.47
5,RMNP,≤ 0.2
6,RMYH,0.234
7,RMNH,0.287
8,AHEC,≤ 0.2
9,EPSR,≤ 0.2
10,TPDV,≤ 0.2
11,PQMC,≤ 0.2
12,RNTK,≤ 0.2
13,RNTP,≤ 0.2
14,RNTT,0.746
15,RNTR,≤ 0.2
16,RNTC,0.865
17,RNTD,≤ 0.2
18,RNTH,≤ 0.2
19,RNTS,0.964
20,RNTY,0.368
21,RNTG,0.908
22,RNTN,0.357
23,RNTM,0.233
24,NCAN,≤ 0.2

row,Variant,one-hybrid fitness for binding parS DNA
1,MWTR,≤ 0.2
2,DRQW,≤ 0.2
3,ADQL,≤ 0.2
4,NGAG,≤ 0.2
5,HAPM,≤ 0.2
6,HNLP,≤ 0.2
7,SYAS,≤ 0.2
8,DFNG,≤ 0.2
9,RFDG,0.814
10,AFDG,≤ 0.2
11,RFDD,≤ 0.2
12,RFNG,1
13,NFNG,≤ 0.2
14,LMSV,≤ 0.2
15,AAST,≤ 0.2
16,SSPQ,≤ 0.2
17,THVR,≤ 0.2
18,DHYT,≤ 0.2
19,GFSS,≤ 0.2
20,RYVK,≤ 0.2
21,RYKH,≤ 0.2
22,RYVR,≤ 0.2
23,RYKT,0.708
24,RYKN,0.394

row,Variant,one-hybrid fitness for binding parS DNA
1,RYVT,0.716
2,HYNK,≤ 0.2
3,QWNN,≤ 0.2
4,PIAM,≤ 0.2
5,LLNT,≤ 0.2
6,MIIT,≤ 0.2
7,IARP,≤ 0.2
8,RGVW,≤ 0.2
9,RRVN,0.268
10,RRKM,0.802
11,RRDM,≤ 0.2
12,RCNM,0.349
13,RCKM,0.402
14,RRKP,0.338
15,RRKN,0.84
16,RRKS,0.684
17,RRKD,≤ 0.2
18,RRNM,0.656
19,RRVM,≤ 0.2
20,RCKN,0.463
21,IVNW,≤ 0.2
22,TART,≤ 0.2
23,ACQS,≤ 0.2
24,MKRG,≤ 0.2

row,Variant,one-hybrid fitness for binding parS DNA
1,RCKH,≤ 0.2
2,RRRM,0.762
3,RRVS,0.708
4,RRVH,≤ 0.2
5,RRKH,0.623
6,RCRM,0.365
7,RRYM,0.206
8,RRVD,≤ 0.2
9,RRVP,≤ 0.2
10,GKVS,≤ 0.2
11,NRQG,≤ 0.2
12,ATIC,≤ 0.2
13,YVNR,≤ 0.2
14,QQAI,≤ 0.2
15,RVPA,0.324
16,PVHA,≤ 0.2
17,PVSA,≤ 0.2
18,NVWA,≤ 0.2
19,RVWA,0.616
20,RVSA,0.581
21,RVHA,0.552
22,SVIA,≤ 0.2
23,DVWA,≤ 0.2
24,RVIA,0.522

row,Variant,one-hybrid fitness for binding parS DNA
1,TLSH,≤ 0.2
2,DKSV,≤ 0.2
3,GGQR,≤ 0.2
4,GCKT,≤ 0.2
5,HKHC,≤ 0.2
6,EMRS,≤ 0.2
7,QDPW,≤ 0.2
8,RVQA,0.597
9,RVNA,0.602
10,NVNA,≤ 0.2
11,EVQA,≤ 0.2
12,RVYA,0.64
13,DVMA,≤ 0.2
14,RVEA,0.483
15,RVMA,0.545
16,PVNA,≤ 0.2
17,NVYA,≤ 0.2
18,NVQA,≤ 0.2
19,FHNR,≤ 0.2
20,KHET,≤ 0.2
21,LGQH,≤ 0.2
22,KKTT,≤ 0.2
23,TGPM,≤ 0.2
24,PPMA,≤ 0.2

row,Variant,one-hybrid fitness for binding parS DNA
1,WVPV,≤ 0.2
2,GEND,≤ 0.2
3,TSEH,≤ 0.2
4,RVDA,0.556
5,RVLA,0.565
6,NVLA,≤ 0.2
7,NVDA,≤ 0.2
8,RVRA,0.689
9,CVLA,≤ 0.2
10,DVGA,≤ 0.2
11,PVGA,≤ 0.2
12,NVRA,≤ 0.2
13,RVGA,0.565
14,DVRA,≤ 0.2
15,EWRT,≤ 0.2
16,LSNV,≤ 0.2
17,LQAW,≤ 0.2
18,ESFC,≤ 0.2
19,WPSS,≤ 0.2
20,KRVW,≤ 0.2
21,IRFN,≤ 0.2
22,FLDR,≤ 0.2
23,MLTT,≤ 0.2
24,YVRR,≤ 0.2

row,Variant,one-hybrid fitness for binding parS DNA
1,RCPV,≤ 0.2
2,NVCA,≤ 0.2
3,RVCA,0.608
4,KMLT,≤ 0.2
5,WVPC,≤ 0.2
6,CYWL,≤ 0.2
7,QPKK,≤ 0.2
8,VRCA,≤ 0.2
9,RHVC,0.773
10,RHVQ,≤ 0.2
11,RHKM,0.358
12,RHKC,0.858
13,RHVR,≤ 0.2
14,RHKQ,≤ 0.2
15,SHAT,≤ 0.2
16,DRYP,≤ 0.2
17,IQCS,≤ 0.2
18,TYDM,≤ 0.2
19,RGVN,≤ 0.2
20,RGKN,0.369
21,RGVT,0.33
22,RGKY,0.436
23,RGVS,0.516
24,RGKS,0.927

row,Variant,one-hybrid fitness for binding parS DNA
1,RGKD,≤ 0.2
2,RGVP,≤ 0.2
3,RGKT,0.712
4,LSNY,≤ 0.2
5,WVRY,≤ 0.2
6,MIPI,≤ 0.2
7,GELY,≤ 0.2
8,GYSK,≤ 0.2
9,QACE,≤ 0.2
10,NCKN,≤ 0.2
11,VNAS,≤ 0.2
12,DRKA,≤ 0.2
13,RRKA,0.532
14,NRVA,≤ 0.2
15,RRVA,0.78
16,NRKA,≤ 0.2
17,YMAC,≤ 0.2
18,EHCS,≤ 0.2
19,RYLK,≤ 0.2
20,RYQP,≤ 0.2
21,RYQC,0.898
22,RYLR,≤ 0.2
23,RYQN,0.318
24,RYSK,≤ 0.2

row,Variant,one-hybrid fitness for binding parS DNA
1,RYLC,0.955
2,RYSC,0.929
3,RYSF,≤ 0.2
4,RYHR,≤ 0.2
5,RYHC,0.949
6,RYHY,0.423
7,SLCV,≤ 0.2
8,CHLH,≤ 0.2
9,CAHG,≤ 0.2
10,MLWF,0.204
11,KWCS,≤ 0.2
12,VPGF,≤ 0.2
13,PGPY,≤ 0.2
14,ELLG,≤ 0.2
15,NRNN,≤ 0.2
16,TSHR,≤ 0.2
17,SYEV,≤ 0.2
18,RYCR,≤ 0.2
19,RYRM,0.328
20,RYYC,0.975
21,RYRK,≤ 0.2
22,RYWR,≤ 0.2
23,RYWF,0.258
24,RYWC,0.887

row,Variant,one-hybrid fitness for binding parS DNA
1,RYYR,≤ 0.2
2,RYRC,0.798
3,RYCC,0.903
4,RYYQ,≤ 0.2
5,RYCF,≤ 0.2
6,QPAG,≤ 0.2
7,WKQT,≤ 0.2
8,SDLQ,≤ 0.2
9,CPED,≤ 0.2
10,GWLY,≤ 0.2
11,RYGC,0.914
12,RYGP,≤ 0.2
13,RYGH,≤ 0.2
14,DNPV,≤ 0.2
15,NFHG,≤ 0.2
16,RFYG,0.899
17,DFRG,≤ 0.2
18,NFCG,≤ 0.2
19,DFHG,≤ 0.2
20,SFCG,≤ 0.2
21,DFYG,≤ 0.2
22,RFCG,0.895
23,NFRG,≤ 0.2
24,NFYG,≤ 0.2

row,Variant,one-hybrid fitness for binding parS DNA
1,RFHG,0.974
2,RFRG,0.992
3,QYLK,≤ 0.2
4,ALTP,≤ 0.2
5,ELKN,≤ 0.2
6,VNHC,≤ 0.2
7,DHWC,≤ 0.2
8,FRFT,≤ 0.2
9,TDKR,≤ 0.2
10,FTYC,≤ 0.2
11,QQPP,≤ 0.2
12,WLFI,≤ 0.2
13,AEPL,≤ 0.2
14,DFLG,≤ 0.2
15,RFLG,0.891
16,RFGD,≤ 0.2
17,RFGG,0.918
18,NFGG,≤ 0.2
19,RFLH,0.217
20,QKFT,≤ 0.2
21,TIPM,≤ 0.2
22,NRAA,≤ 0.2
23,DRAA,≤ 0.2
24,RRAA,0.724

row,Variant,one-hybrid fitness for binding parS DNA
1,NRFA,≤ 0.2
2,RRFA,0.806
3,DRFA,≤ 0.2
4,RAFI,≤ 0.2
5,DPVD,≤ 0.2
6,RHKG,0.879
7,RHKH,0.248
8,RHVP,≤ 0.2
9,RHKD,≤ 0.2
10,RHVH,≤ 0.2
11,RHVG,0.847
12,QEEC,≤ 0.2
13,PYTA,≤ 0.2
14,QTGF,≤ 0.2
15,RWHH,≤ 0.2
16,RWLG,0.685
17,RWNP,≤ 0.2
18,RWRG,0.881
19,RWLF,≤ 0.2
20,RWHP,≤ 0.2
21,RWNN,0.355
22,RWRY,0.494
23,RWRQ,≤ 0.2
24,RWHG,0.754

row,Variant,one-hybrid fitness for binding parS DNA
1,RWNG,0.797
2,RWLY,0.266
3,DKAC,≤ 0.2
4,PMRT,≤ 0.2
5,CRCT,≤ 0.2
6,TSLF,≤ 0.2
7,MEYL,≤ 0.2
8,QCLV,≤ 0.2
9,EWYS,≤ 0.2
10,RWIF,≤ 0.2
11,RWPG,0.406
12,RWYM,≤ 0.2
13,RWYG,0.714
14,RWSQ,≤ 0.2
15,RWSR,≤ 0.2
16,RWGF,≤ 0.2
17,RWGM,≤ 0.2
18,RWGG,0.63
19,RWYF,≤ 0.2
20,RWIG,0.569
21,RWSG,0.769
